Data on 59 molecules can be found in PubChem BioAssay AID1259374 (The Scripps Research Institute Molecular Screening Center, 2018).

What is called inhibition is the relative decrease from the control value, in per cent.

Hit rate of the full screen: of about 650,000 compounds, about 5,900 (0.91%) were called active. Only a selection was taken, and actives are over-represented in it overall. Unmarked numbers belong to inactive results. Cut-off read from the data, not from the text of the source: active = inhibition above about 50%; inactive = the rest.

The assay deals with Microphthalmia-associated transcription factor (Homo sapiens) (UniProt O75030). Briefly: MITF inhibitors, primary screen, biochemical, AlphaScreen, human (AID 1259374).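 Note: 0% = vehicle wells with protein.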 Particulars: AlphaScreen MITF homodimerization, bead proximity signal; at 2.6 µM; hits give high values. (In general: In Alpha technology, singlet oxygen from a donor bead excites a nearby acceptor bead.)
Microphthalmia-associated transcription factor (Homo sapiens), sequence (O75030 whole entry, looked up): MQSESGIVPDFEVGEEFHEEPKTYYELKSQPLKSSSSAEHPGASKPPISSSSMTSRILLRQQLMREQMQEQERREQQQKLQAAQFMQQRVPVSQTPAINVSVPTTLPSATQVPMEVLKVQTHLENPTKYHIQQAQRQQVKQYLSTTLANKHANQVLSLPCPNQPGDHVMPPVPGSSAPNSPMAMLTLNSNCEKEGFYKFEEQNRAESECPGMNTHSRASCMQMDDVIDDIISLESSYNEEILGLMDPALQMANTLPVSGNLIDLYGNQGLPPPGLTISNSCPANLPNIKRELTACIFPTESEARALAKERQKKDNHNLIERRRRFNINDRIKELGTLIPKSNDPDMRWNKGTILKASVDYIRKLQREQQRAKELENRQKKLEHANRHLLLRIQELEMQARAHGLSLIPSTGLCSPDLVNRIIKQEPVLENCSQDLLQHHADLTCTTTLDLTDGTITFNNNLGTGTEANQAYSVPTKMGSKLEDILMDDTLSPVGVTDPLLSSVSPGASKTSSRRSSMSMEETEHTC
As for `Clc1c(OCCCNCCN2CCOCC2)ccc2ccccc12`, the inhibition is 26%. As for `Cn1c(=O)c2c(nc(N3CCCCC3)n2CCNC2=NCCCCC2)n(C)c1=O`, the figure is 0.31%. `COc1ccc(C(=O)CCNC(Cc2cnc[nH]2)C(=O)O)cc1` (centres undefined): the inhibition is 34.2%. As for `O=C(NCCOc1ccccc1)c1cc(-c2ccccc2)nc2c(Cl)cccc12`, the figure is -8.8%; as for `O=C(Cc1cccs1)N/N=C\C=C\c1ccco1`, 64.5% (active). As for `CC(NC(=O)Cn1c(C2CC2)nc2ccccc21)C1CC2CCC1C2` (centres undefined), the figure is 5%.

In the case of `COC(=O)c1cccc(NS(=O)(=O)c2ccc3ccccc3c2)c1C`, the inhibition is 52.5% (active). For the molecule `Cc1nc(-c2cncc(Br)c2)cc(N2CCC(O)CC2)n1`, the inhibition is 3.37%. As for `O=[N+]([O-])c1c(Cl)cc(Cl)c2nsnc12`, the figure is 1.42%. As for `CCCS(=O)(=O)N1CCN=C1SCc1cccc(Cl)c1`, the figure is 18.8%; as for `CN1CCN(CCCCOc2ccc(C#N)cc2)CC1`, 1.14%; as for `COc1cc(CN2CCN(Cc3ccccc3Cl)CC2)cc(OC)c1OC`, 74.9% (active). As for `CN(C)/N=C/C=C1\CCC/C(=C\C=N\N(C)C)C1=O`, the figure is 17.4%. Take `CCN1CCN(CCCOc2ccc(C(C)=O)cc2OC)CC1`: the inhibition was 77.9% (active). `O=C(Nc1ccccc1)C(Cc1ccccc1)N1C(=O)c2ccccc2C1=O` (centres undefined): the inhibition is 3.18%. As for `COc1cc(C=O)ccc1OCCCN1CCCCC1`, the figure is 34.3%. In the case of `Cc1ccccc1C(=O)Nc1ccc(S(=O)(=O)NCc2ccccc2)cc1`, the inhibition was 5.75%. Turning to `c1ccc(-c2ccc(OCCCNCCN3CCOCC3)cc2)cc1`, the inhibition was -7.58%. As for `Cc1cnc(NCc2ccc3c(c2)OCO3)nc1NCCN1CCOCC1`, the figure is 16%; as for `CC/C(C)=N\NC(=O)CCC(=O)Nc1ccccc1`, 7.54%; as for `Cc1nc(NC(=O)c2ccoc2C)sc1C`, 1.06%. As for `CCCS(=O)(=O)N1CCN(C(C)C)CC1`, the figure is 87.2% (active); as for `COc1ccc(CN2CCN(S(=O)(=O)c3cc(Br)c(Br)s3)CC2)c(OC)c1OC`, 19.2%. As for `Cc1noc(C)c1S(=O)(=O)N1CCN(Cc2nc3ccccc3n2C)CC1`, the inhibition is 8.13%. Regarding `O=c1c2ccccc2[nH]c(=S)n1NS(=O)(=O)c1ccccc1`, the inhibition is 0.19%. Take `CCc1cccc(CC)c1-n1c(CNC(=O)Cc2ccccc2)nnc1SCC(=O)Nc1ccc(OC)cc1`: the inhibition is -9.51%. `O=C(Nc1cccc(Br)c1)N1CCC(CN2CCCC2)CC1`: the inhibition is 5.45%. As for `Cc1ccc(OCCOCCN2CCN(C)CC2)c(Br)c1`, the figure is 42.5%; as for `COC(=O)C(C)CN1CCN(Cc2ccc3c(c2)OCO3)CC1` (centres undefined), 78.9% (active); as for `Clc1ccc(CN2CCc3nnc(C4CCCO4)n3CC2)cc1` (centres undefined), 9.36%. In the case of `N#Cc1ccc(NC(=O)c2ccccc2C(=O)O)cc1`, the inhibition was 4.7%. As to `Cc1cc(Br)ccc1OCCN1CCNCC1`, the inhibition is 36.3%. As for `CCN(C(=O)c1ccc([N+](=O)[O-])cc1)c1ccccc1`, the figure is 1.44%. As for `O=C(c1ccccc1)N1CCN(CC(O)COc2cccc(Cl)c2)CC1` (centres undefined), the figure is -18.1%; as for `COc1ccc(C(=O)N2CCc3c(nc(C)[nH]c3=O)C2)cc1Cn1nc(C)cc1C`, 4.03%. As for `C=CCOc1ccc(/C=C2\SC(=S)NC2=O)cc1`, the figure is 12.6%. For `CC1CCCC(N2CCN(Cc3ccccc3Cl)CC2)C1` (centres undefined), the inhibition is 63.2% (active). On to `CN(CCc1ccccn1)CC(=O)N1CCc2ccccc21`, for which the inhibition is 93% (active). Consider `CCc1ccc(NC(=O)Nc2ccccc2)cc1`, for which the inhibition was 7.42%. With `COc1ccc(CN2CCC3(CC2)CC3C(=O)NCc2ccccc2C(F)(F)F)cc1O` (centres undefined), the inhibition is 0.47%. As for `O=C(NN1C(=O)c2ccccc2C1=O)c1cccc(F)c1`, the figure is 69.1% (active); as for `COc1ccc(S(=O)(=O)N2CCN(Cc3ccccc3Cl)CC2)cc1`, 8.12%. As for `CCN(CC)c1ccc(C2C3=C(CC(C)(C)CC3=O)Nc3ccccc3N2C(=O)Cc2ccccc2)cc1` (centres undefined), the inhibition is 2.82%. As for `COc1ccc(-c2nc(N)c3[nH]cnc3n2)cc1`, the figure is -0.37%; as for `CC(C)c1ccc(C2/C(=C(/O)c3ccccc3)C(=O)C(=O)N2CCN(C)C)cc1` (centres undefined), 57.4% (active). As for `O=C(Nc1ccc(-c2cn3ccccc3n2)cc1)c1ccc(Br)o1`, the figure is 11.4%; as for `CCOC(=O)N1CCN(c2cc(NCCO)c3c4c(onc24)-c2ccccc2C3=O)CC1`, 15.8%. As for `CCN1C(=O)C(C)(C)COc2ccc(NC(=O)COc3ccc4ccccc4c3)cc21`, the figure is 8.12%; as for `CCN(Cc1ccccc1)Cc1ccc([N+](=O)[O-])cc1`, 60% (active); as for `O=[N+]([O-])c1cnc(N2CCN(Cc3ccccc3)CC2)c([N+](=O)[O-])c1`, -6.34%.

On to `c1ccc(CNc2cc(N3CCc4ccccc4C3)ncn2)cc1`, for which the inhibition is -8.87%. `COc1ccc2c(c1)CC(C(=O)Nc1ccc(-c3cn[nH]c3)cc1OCCN(C)C)CO2` (centres undefined): the inhibition is 3.86%. In the case of `O=C(NCc1nnc2n1CCN(C1CCSCC1)CC2)c1c(F)cccc1F`, the inhibition was 17.7%. In the case of `c1cc2c(cc1CNc1nc(Nc3ccc(N4CCOCC4)cc3)c3ncn(C4CCCCC4)c3n1)OCO2`, the inhibition was 53.1% (active). As for `Cc1ccn2cc(-c3ccc(NS(=O)(=O)c4ccc(I)cc4)cc3)nc2n1`, the figure is -8%; as for `CCCS(=O)(=O)N1CCC(O)(c2cccnc2)CC1`, 13.4%; as for `O=C(CN1CCCCCC1)N/N=C/c1ccc(Cl)cc1`, 20%. Turning to `O=C(O)c1cccc(-n2[nH]c(-c3ccccc3)cc2=O)c1`, the inhibition is 7.2%. As for `CCCCC(=O)N1CCN(c2ccccc2OCC)CC1`, the figure is -2.97%.
